Reference: PubChem BioAssay AID1159580 (chemical genetic matrix, 2015)
Out of some 5,500 compounds screened, about 2,000 (36%) were called active. About 18% were inconclusive and are not listed. No stated cut-off is given here; in the data, active means normalized growth mostly below about 0.91 (no sharp cut-off); inconclusive means no clear call, values can overlap the other calls; inactive means mostly above about 0.92. Some of the results follow.

Experiment: chemical genetic growth profiling, strain panel (AID 1159580);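 further: tested at 20 µM; growth read once vehicle control cultures reached saturation at 30 °C; 1 = growth at the plate median or of vehicle wells; lower values mean less growth of the strain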
Details: growth OD

Measured: normalized growth

Cn1c(=O)[nH]c(=O)c2[nH]cnc21
inactive: S. cerevisiae deletion strains, locus YJR075W, strain HOC1, hits give low values 0.995 | S. cerevisiae deletion strains, locus YKL009W, strain mrt4, hits give low values 0.998 | S. cerevisiae deletion strains, locus YKL068W, hits give low values 0.97 | S. cerevisiae deletion strains, locus YKL085W, strain MDH1 (second series), hits give low values 0.976 | S. cerevisiae deletion strains, locus YKL085W, strain MDH1, hits give low values 0.976 | S. cerevisiae deletion strains, locus YKL160W, strain elf1, hits give low values 1 | S. cerevisiae deletion strains, locus YKL190W, strain CNB1, hits give low values 0.995 | S. cerevisiae deletion strains, locus YKR001C, strain vps1, hits give low values 0.987 | S. cerevisiae deletion strains, locus YKR026C, strain gcn3, hits give low values 0.984 | S. cerevisiae deletion strains, locus YKR091W, strain srl3, hits give low values 0.992 | S. cerevisiae deletion strains, locus YLL001W, strain dnm1, hits give low values 1.01 | S. cerevisiae deletion strains, locus YLL026W, hits give low values 1 | S. cerevisiae deletion strains, locus YLL041C, strain sdh2, hits give low values 1 | S. cerevisiae deletion strains, locus YLR027C, strain aat2, hits give low values 0.974 | S. cerevisiae deletion strains, locus YLR039C, strain RIC1, hits give low values 0.974 | S. cerevisiae deletion strains, locus YLR058C, strain SHM2, hits give low values 0.988 | S. cerevisiae deletion strains, locus YLR102C, strain apc9, hits give low values 0.972 | S. cerevisiae deletion strains, locus YLR113W, strain HOG1, hits give low values 0.998 | S. cerevisiae deletion strains, locus YLR221C, strain rsa3, hits give low values 1.01 | S. cerevisiae deletion strains, locus YLR258W, strain gsy2, hits give low values 0.999 | S. cerevisiae deletion strains, locus YLR262C, strain YPT6 (second series), hits give low values 0.976 | S. cerevisiae deletion strains, locus YLR262C, strain YPT6, hits give low values 1.01 | S. cerevisiae deletion strains, locus YLR268W, strain sec22, hits give low values 0.956 | S. cerevisiae deletion strains, locus YLR320W, strain mms22, hits give low values 0.987 | S. cerevisiae deletion strains, locus YLR330W, strain CHS5, hits give low values 0.991 | S. cerevisiae deletion strains, locus YLR342W, strain FKS1 (second series), hits give low values 1.01 | S. cerevisiae deletion strains, locus YLR342W, strain FKS1, hits give low values 1.01 | S. cerevisiae deletion strains, locus YLR357W, strain rsc2, hits give low values 0.971 | S. cerevisiae deletion strains, locus YLR370C, strain arc18, hits give low values 0.989 | S. cerevisiae deletion strains, locus YLR371W, strain rom2, hits give low values 0.96 | S. cerevisiae deletion strains, locus YLR384C, strain iki3, hits give low values 0.983 | S. cerevisiae deletion strains, locus YLR418C, strain cdc73, hits give low values 0.983 | S. cerevisiae deletion strains, locus YML016C, strain PPZ1, hits give low values 0.986 | S. cerevisiae deletion strains, locus YML032C, strain rad52, hits give low values 0.974 | S. cerevisiae deletion strains, locus YML120C, strain ndi1, hits give low values 0.999 | S. cerevisiae deletion strains, locus YML124C, strain tub3, hits give low values 0.972 | S. cerevisiae deletion strains, locus YMR058W, strain fet3, hits give low values 1.01 | S. cerevisiae deletion strains, locus YMR078C, strain ctf18, hits give low values 0.954 | S. cerevisiae deletion strains, locus YMR125W, strain sto1, hits give low values 1.01 | S. cerevisiae deletion strains, locus YMR129W, hits give low values 0.99 | S. cerevisiae deletion strains, locus YMR205C, strain PFK2, hits give low values 0.998 | S. cerevisiae deletion strains, locus YMR223W, strain ubp8, hits give low values 0.987 | S. cerevisiae deletion strains, locus YMR231W, strain pep5, hits give low values 0.992 | S. cerevisiae deletion strains, locus YMR263W, strain SAP30, hits give low values 0.953 | S. cerevisiae deletion strains, locus YMR307W, strain GAS1, hits give low values 0.948 | S. cerevisiae deletion strains, locus YNL067W, strain RPL9B, hits give low values 0.996 | S. cerevisiae deletion strains, locus YNL071W, strain lat1, hits give low values 0.98 | S. cerevisiae deletion strains, locus YNL128W, strain TEP1, hits give low values 0.987 | S. cerevisiae deletion strains, locus YNL153C, strain GIM3, hits give low values 0.993 | S. cerevisiae deletion strains, locus YNL183C, strain NPR1, hits give low values 0.925 | S. cerevisiae deletion strains, locus YNL209W, strain ssb2, hits give low values 0.983 | S. cerevisiae deletion strains, locus YNL233W, strain BNI4, hits give low values 0.981 | S. cerevisiae deletion strains, locus YNL248C, strain rpa49, hits give low values 0.985 | S. cerevisiae deletion strains, locus YNL250W, strain rad50, hits give low values 0.956 | S. cerevisiae deletion strains, locus YNL271C, strain bni1, hits give low values 0.963 | S. cerevisiae deletion strains, locus YNL298W, strain CLA4, hits give low values 0.972 | S. cerevisiae deletion strains, locus YNL307C, strain MCK1, hits give low values 0.975 | S. cerevisiae deletion strains, locus YNL322C, strain KRE1 (second series), hits give low values 0.968 | S. cerevisiae deletion strains, locus YNL322C, strain KRE1, hits give low values 0.997 | S. cerevisiae deletion strains, locus YNR049C, strain mso1, hits give low values 1 | S. cerevisiae deletion strains, locus YNR052C, strain pop2, hits give low values 0.97 | S. cerevisiae deletion strains, locus YOL006C, strain TOP1, hits give low values 0.965 | S. cerevisiae deletion strains, locus YOL012C, strain htz1 1.01 | S. cerevisiae deletion strains, locus YOL147C, strain pex11, hits give low values 0.981 | S. cerevisiae deletion strains, locus YOR001W, strain rrp6, hits give low values 1.01 | S. cerevisiae deletion strains, locus YOR061W, strain CKA2, hits give low values 0.986 | S. cerevisiae deletion strains, locus YOR069W, strain VPS5, hits give low values 0.981 | S. cerevisiae deletion strains, locus YOR070C, strain gyp1, hits give low values 0.998 | S. cerevisiae deletion strains, locus YOR080W, strain dia2, hits give low values 0.986 | S. cerevisiae deletion strains, locus YOR083W, strain WHI5, hits give low values 0.933 | S. cerevisiae deletion strains, locus YOR106W, strain vam3, hits give low values 0.977 | S. cerevisiae deletion strains, locus YOR136W, strain idh2, hits give low values 0.967 | S. cerevisiae deletion strains, locus YOR144C, strain elg1, hits give low values 0.958 | S. cerevisiae deletion strains, locus YOR184W, strain ser1, hits give low values 0.966 | S. cerevisiae deletion strains, locus YOR231W, strain MKK1, hits give low values 0.978 | S. cerevisiae deletion strains, locus YOR265W, strain rbl2, hits give low values 0.988 | S. cerevisiae deletion strains, locus YOR270C, strain vph1, hits give low values 0.981 | S. cerevisiae deletion strains, locus YOR290C, strain snf2, hits give low values 0.987 | S. cerevisiae deletion strains, locus YOR316C, strain cot1, hits give low values 0.972 | S. cerevisiae deletion strains, locus YPL051W, strain arl3, hits give low values 0.988 | S. cerevisiae deletion strains, locus YPL055C, strain LGE1, hits give low values 1 | S. cerevisiae deletion strains, locus YPL078C, strain atp4, hits give low values 0.988 | S. cerevisiae deletion strains, locus YPL106C, strain sse1, hits give low values 0.958 | S. cerevisiae deletion strains, locus YPL240C, strain hsp82, hits give low values 1.02 | S. cerevisiae deletion strains, locus YPL241C, strain CIN2, hits give low values 0.993 | S. cerevisiae deletion strains, locus YPL256C, strain CLN2, hits give low values 0.972 | S. cerevisiae deletion strains, locus YPR119W, strain clb2, hits give low values 0.974 | S. cerevisiae deletion strains, locus YPR141C, strain kar3, hits give low values 0.952 | S. cerevisiae deletion strains, locus YPR163C, strain tif3, hits give low values 0.965 | S. cerevisiae deletion strains, locus YPR167C, strain met16, hits give low values 0.965 | S. cerevisiae deletion strains, strain wtn01, hits give low values 0.982 | S. cerevisiae strains, strain wild type, hits give low values 0.993
